Source: PubChem BioAssay (Tox21)
Inconclusive results are not listed. Active and inactive are the calls of the source. Unless noted, calls come from the whole dose curve.

What was measured:
[1] = qHTS assay to identify small molecule antagonists of the sonic hedgehog signaling (Shh) pathway (AID 1259369); note: nearly all actives have a fitted effect of over 45% in size; note: potency is the fitted concentration of half-maximal effect
Procedure, shortened: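 Cells are plated and held 4hr at 37 C, compounds (DMSO) are pinned in, conditioned medium is added to stimulate the pathway, and after 24hr luciferase reagent is added for 30min before luminescence is read.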

[2] = qHTS assay to identify small molecule agonists of the androgen receptor (AR) signaling pathway in the presence of an antagonist - cell viability counter screen (AID 1259379; active = well fitted curve in the direction sought with a large enough effect in the repeat runs; an effect the other way counts as inactive or inconclusive;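 note: MDA-kb2 human breast cancer cells carrying an MMTV luciferase reporter; series mostly up to about 92 µM; nearly all actives have a fitted effect of over 25% in size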)
Procedure, shortened: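 Cytotoxicity is assessed by CellTiter-Fluor in MDA-kb2 cells carrying an MMTV-driven luciferase reporter. Cells receive 3.0uM nilutamide plus compounds at 15 concentrations and incubate 16 hr at 37C without CO2 before fluorescence reading.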

[3] = qHTS assay to identify small molecule agonists of the estrogen receptor beta (ER-beta) signaling pathway - cell viability counter screen (AID 1259380; active = well fitted curve in the direction sought with a large enough effect in the repeat runs; an effect the other way counts as inactive or inconclusive; note: nearly all actives have a fitted effect of over 30% in size; note: potency is the fitted concentration of half-maximal effect)
Procedure, shortened: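 Cytotoxicity is measured in parallel with the reporter screen: after 16 hr compound exposure at 37C and a 2 hr LiveBLAzer step, CellTiter-Glo is added to the same ER-beta-UAS-bla HEK293T wells and luminescence read after 30 min.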

[4] = qHTS assay to identify small molecule antagonists of the estrogen receptor beta (ER-beta) signaling pathway - cell viability counter screen (AID 1259382; active = well fitted curve in the direction sought with a large enough effect in the repeat runs; an effect the other way counts as inactive or inconclusive; note: series mostly up to about 92 µM; nearly all actives have a fitted effect of over 55% in size)
Procedure, shortened: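 Cytotoxicity counter screen multiplexed with the beta-lactamase antagonist assay: GripTite HEK293T ER-beta-bla cells were treated 16 hr with test chemicals in the presence of 1nM 17-beta-estradiol, and viability was measured by CellTiter-Glo.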

[5] = molecular target: Estrogen receptor (Homo sapiens) (UniProt P03372); assay: qHTS assay to identify small molecule agonists of the estrogen receptor alpha (ER-alpha) signaling pathway in the presence of an antagonist (AID 1259383); note: top concentration of the series differs between compounds; nearly all actives have a fitted effect of over 15% in size
Estrogen receptor (Homo sapiens), sequence (P03372 whole entry, looked up): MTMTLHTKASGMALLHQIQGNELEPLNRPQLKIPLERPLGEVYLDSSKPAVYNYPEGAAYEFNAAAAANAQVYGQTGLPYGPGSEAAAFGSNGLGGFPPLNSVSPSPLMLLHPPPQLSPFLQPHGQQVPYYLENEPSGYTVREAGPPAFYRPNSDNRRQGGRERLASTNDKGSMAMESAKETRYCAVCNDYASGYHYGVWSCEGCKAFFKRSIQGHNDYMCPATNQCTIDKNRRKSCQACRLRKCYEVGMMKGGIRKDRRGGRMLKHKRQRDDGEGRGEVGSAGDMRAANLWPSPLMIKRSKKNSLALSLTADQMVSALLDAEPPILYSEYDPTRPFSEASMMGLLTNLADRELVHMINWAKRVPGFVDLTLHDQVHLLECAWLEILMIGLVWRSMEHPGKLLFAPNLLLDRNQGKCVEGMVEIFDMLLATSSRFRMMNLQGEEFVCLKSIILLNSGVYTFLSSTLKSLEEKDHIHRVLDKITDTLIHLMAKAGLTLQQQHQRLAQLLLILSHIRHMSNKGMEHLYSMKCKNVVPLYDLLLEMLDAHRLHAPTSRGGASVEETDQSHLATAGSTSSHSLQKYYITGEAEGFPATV
Procedure, shortened: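 Agonist-mode confirmation in the presence of the ER antagonist ICI-182,780 at 10.0nM final. Breast-derived VM7Luc4E2 reporter cells were exposed to compounds for 22hr, and ERE-driven luciferase was quantified by luminescence.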

[6] = qHTS assay to identify small molecule agonists or antagonists of the thyroid stimulating hormone receptor (TSHR) signaling pathway - wild type cell line counter screen (AID 1259384)
Procedure, shortened: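 Wild-type Hek293 cells, 800/well, 18 h at 37C, then compound with Ro20-1724 for 30 min RT. cAMP by HTRF (cAMP-d2/anti-cAMP cryptate), 1 h RT, fluorescence read. 15 concentrations, triplicates.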

[7] = molecular target: Thyrotropin receptor (Homo sapiens) (UniProt P16473); assay: qHTS assay to identify small molecule antagonists of the thyroid stimulating hormone receptor (TSHR) signaling pathway (AID 1259385); note: nearly all actives have a fitted effect of over 20% in size
Thyrotropin receptor (Homo sapiens), sequence (P16473 whole entry, looked up): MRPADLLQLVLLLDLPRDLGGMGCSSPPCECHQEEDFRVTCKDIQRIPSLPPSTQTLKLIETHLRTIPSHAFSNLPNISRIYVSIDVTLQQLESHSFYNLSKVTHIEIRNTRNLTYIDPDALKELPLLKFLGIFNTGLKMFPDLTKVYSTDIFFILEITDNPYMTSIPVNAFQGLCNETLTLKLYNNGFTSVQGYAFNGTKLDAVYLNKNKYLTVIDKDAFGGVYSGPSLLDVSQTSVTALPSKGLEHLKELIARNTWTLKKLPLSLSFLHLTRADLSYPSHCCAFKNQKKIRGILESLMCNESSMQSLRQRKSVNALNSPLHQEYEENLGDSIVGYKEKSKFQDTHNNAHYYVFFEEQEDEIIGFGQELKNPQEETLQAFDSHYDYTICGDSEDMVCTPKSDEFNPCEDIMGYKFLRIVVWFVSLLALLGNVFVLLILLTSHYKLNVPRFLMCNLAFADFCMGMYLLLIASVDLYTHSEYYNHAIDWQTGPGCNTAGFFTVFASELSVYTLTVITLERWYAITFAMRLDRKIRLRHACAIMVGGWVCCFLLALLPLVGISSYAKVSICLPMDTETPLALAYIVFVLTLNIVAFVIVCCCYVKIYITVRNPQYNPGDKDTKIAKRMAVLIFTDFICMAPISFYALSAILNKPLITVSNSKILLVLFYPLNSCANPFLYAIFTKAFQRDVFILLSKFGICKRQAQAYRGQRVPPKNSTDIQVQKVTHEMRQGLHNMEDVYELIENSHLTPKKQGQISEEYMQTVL
Procedure, shortened: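 TSHR-HEK293 cells (800/well) plated 18 h, then compounds with Ro20-1724 and TSH at 1.5 ng/mL final, 30 min at room temperature. cAMP quantified by HTRF (cAMP-d2/anti-cAMP-cryptate, 1 h); 15 concentrations in triplicate.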

[8] = qHTS assay to identify small molecule agonists of the estrogen receptor alpha (ER-alpha) signaling pathway in the presence of an antagonist - cell viability counter screen (AID 1259386; active = well fitted curve in the direction sought with a large enough effect in the repeat runs; an effect the other way counts as inactive or inconclusive;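 note: series mostly up to about 92 µM; cells exposed to compounds for 22 h at 37 °C before the viability read; nearly all actives have a fitted effect of over 30% in size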)
Procedure, shortened: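 Cytotoxicity was measured in parallel with the ERE-luciferase agonist screen, in the same wells. The cells were VM7Luc4E2, which endogenously express ER-alpha, and treatment was with compounds plus 10.0nM ICI-182,780 for 22hr.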

[9] = molecular target: Progesterone receptor (Homo sapiens) (UniProt P06401); assay: qHTS assay to identify small molecule agonists of the progesterone receptor (PR) signaling pathway (AID 1346784); note: nearly all actives have a fitted effect of over 30% in size
Progesterone receptor (Homo sapiens), sequence (P06401 whole entry, looked up): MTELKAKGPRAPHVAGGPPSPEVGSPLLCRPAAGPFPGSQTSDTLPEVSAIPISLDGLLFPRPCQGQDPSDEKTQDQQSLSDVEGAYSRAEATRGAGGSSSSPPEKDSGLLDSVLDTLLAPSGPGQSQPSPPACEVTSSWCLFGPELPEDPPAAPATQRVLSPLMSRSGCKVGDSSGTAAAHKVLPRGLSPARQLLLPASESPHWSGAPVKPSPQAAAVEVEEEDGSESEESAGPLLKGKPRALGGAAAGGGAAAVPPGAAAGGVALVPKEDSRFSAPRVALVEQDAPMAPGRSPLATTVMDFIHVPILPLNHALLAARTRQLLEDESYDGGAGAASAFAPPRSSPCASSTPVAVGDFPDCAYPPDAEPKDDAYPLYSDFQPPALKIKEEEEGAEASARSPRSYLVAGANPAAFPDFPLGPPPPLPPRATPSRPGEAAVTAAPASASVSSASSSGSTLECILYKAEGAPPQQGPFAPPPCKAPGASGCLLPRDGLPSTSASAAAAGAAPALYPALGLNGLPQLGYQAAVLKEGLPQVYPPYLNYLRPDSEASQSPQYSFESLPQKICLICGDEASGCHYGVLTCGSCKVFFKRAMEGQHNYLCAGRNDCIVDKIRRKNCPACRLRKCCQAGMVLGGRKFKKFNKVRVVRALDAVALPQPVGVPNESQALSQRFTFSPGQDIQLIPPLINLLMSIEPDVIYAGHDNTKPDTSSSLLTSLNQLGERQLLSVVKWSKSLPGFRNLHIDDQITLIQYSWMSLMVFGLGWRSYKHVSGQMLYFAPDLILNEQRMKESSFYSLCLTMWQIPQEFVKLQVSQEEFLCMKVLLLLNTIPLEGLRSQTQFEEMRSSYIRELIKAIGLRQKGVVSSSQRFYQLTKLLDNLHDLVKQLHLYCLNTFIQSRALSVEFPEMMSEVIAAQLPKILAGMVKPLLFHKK
Procedure, shortened: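 HEK 293T PR-UAS-bla reporter cells, 2% charcoal-stripped FBS; 6 hr settle at 37C/5% CO2, compound (DMSO) 16 hr, LiveBLAzer B/G FRET substrate 2 hr RT, fluorescence intensity read.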

[10] = molecular target: Progesterone receptor (Homo sapiens) (UniProt P06401); assay: qHTS assay to identify small molecule antagonists of the progesterone receptor (PR) signaling pathway (AID 1346795; active = well fitted inhibition curve with a large enough effect in the signal ratio in the repeat runs, not every such curve was filed as active; the % refers to the signal ratio; note: potency is the fitted concentration of half-maximal effect)
Procedure, shortened: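 Beta-lactamase reporter, HEK293T PR-UAS-bla line; 2% charcoal-stripped FBS; 6 hr pre-incubation, 37C/5% CO2. Compound + R5020 1 nM final, 16 hr. LiveBLAzer B/G FRET substrate, 2 hr RT; fluorescence intensity read.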

[11] = qHTS assay to identify small molecule antagonists of the progesterone receptor (PR) signaling pathway - cell viability counter screen (AID 1346798; active = well fitted curve in the direction sought with a large enough effect in the repeat runs; an effect the other way counts as inactive or inconclusive; note: series mostly up to about 92 µM; nearly all actives have a fitted effect of over 50% in size)
Procedure, shortened: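 Luminescence readout (CellTiter-Glo, 30 min, RT) of viability in PR-UAS-bla HEK293T cells exposed to compound and R5020 agonist for 16 hr at 37C, 5% CO2; run in the same wells as the beta-lactamase reporter read.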

[12] = qHTS assay to identify small molecule agonists of the progesterone receptor (PR) signaling pathway - cell viability counter screen (AID 1346799); note: nearly all actives have a fitted effect of over 45% in size
Procedure, shortened: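 HEK293T PR-UAS-bla, 3,000 cells/well, 2% charcoal-stripped FBS; 6 h settle, compound 16 h at 37C/5% CO2; LiveBLAzer 2 h RT, then CellTiter-Glo 30 min RT, luminescence read.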

[13] = qHTS assay to identify small molecule antagonists of the TGF-beta/Smad signaling pathway - cell viability counter screen (AID 1346824; active = well fitted curve in the direction sought with a large enough effect in the repeat runs; an effect the other way counts as inactive or inconclusive; note: nearly all actives have a fitted effect of over 50% in size)
Procedure, shortened: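 SBE-bla HEK 293T cells, incubated overnight, then compound plus 0.25 ng/mL TGF-beta1 (stock added) for 5 hr at 37 C. Viability was read in the same wells by CellTiter-Glo luminescence after 30 min at room temperature.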

[14] = qHTS assay to identify small molecule agonists of the TGF-beta/Smad signaling pathway - cell viability counter screen (AID 1346829; active = well fitted curve in the direction sought with a large enough effect in the repeat runs; an effect the other way counts as inactive or inconclusive; note: top concentration of the series differs between compounds; nearly all actives have a fitted effect of over 45% in size)
Procedure, shortened: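 Tox21 qHTS format: SBE-bla HEK 293T cells treated with DMSO-dissolved compounds for 5 hr; CellTiter-Glo luminescence after 30 min at room temperature.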

[15] = qHTS assay to identify small molecule agonists of the TGF-beta/Smad signaling pathway (AID 1346859; active = well fitted activation curve with a large enough effect in the signal ratio in the repeat runs, not every such curve was filed as active; the % refers to the signal ratio; note: series mostly up to about 77 µM)
Procedure, shortened: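 Read-out: fluorescence at 460 and 530 nm (405 nm excitation) after a 2 hr room-temperature incubation with beta-lactamase FRET substrate. SBE-bla HEK 293T cells had been treated with test compounds for 5 hr at 37 C.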

[16] = molecular target: Thyrotropin-releasing hormone receptor (Homo sapiens) (UniProt P34981); assay: qHTS assay to identify small molecule antagonists of the thyrotropin-releasing hormone receptor (TRHR) signaling pathway (AID 1346877; active = well fitted inhibition curve with a large enough effect in the repeat runs, not every such curve was filed as active; note: series mostly up to about 51 µM)
Thyrotropin-releasing hormone receptor (Homo sapiens), sequence (P34981 whole entry, looked up): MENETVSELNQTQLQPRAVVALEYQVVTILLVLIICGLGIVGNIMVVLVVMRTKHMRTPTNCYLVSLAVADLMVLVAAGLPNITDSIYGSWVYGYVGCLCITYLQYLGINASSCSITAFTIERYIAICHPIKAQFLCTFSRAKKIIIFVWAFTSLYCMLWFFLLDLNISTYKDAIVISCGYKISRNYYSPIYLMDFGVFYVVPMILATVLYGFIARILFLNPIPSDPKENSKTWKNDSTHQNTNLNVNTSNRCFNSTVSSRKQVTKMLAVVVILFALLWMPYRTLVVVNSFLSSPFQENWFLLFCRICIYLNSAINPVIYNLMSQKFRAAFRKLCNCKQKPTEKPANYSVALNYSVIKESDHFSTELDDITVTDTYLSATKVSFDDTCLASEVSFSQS
Procedure, shortened: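 Antagonism is measured as suppression of the calcium response to 1 nM TRH in TRHR-HEK293 cells that have been dye-loaded for 2 h at 37 °C after overnight plating. Each compound is tested at 15 concentrations in triplicate.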

[17] = molecular target: Thyrotropin-releasing hormone receptor (Homo sapiens) (UniProt P34981); assay: qHTS assay to identify small molecule agonists of the thyrotropin-releasing hormone receptor (TRHR) signaling pathway (AID 1346891);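 note: HEK293 cells expressing TRHR with calcium dye readout; series mostly up to about 58 µM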
Procedure, shortened: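 HEK293/TRHR cells, 1500 per well, 18 h 37 °C; Ca dye 2 h 37 °C; pin-tool compound addition (agonist mode); kinetic fluorescence 3 min, 1 s reads; 15 concentrations, triplicate.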

[18] = molecular target: Androgen receptor (Homo sapiens) (UniProt P10275); assay: qHTS assay to identify small molecule agonists of the androgen receptor (AR) signaling pathway in the presence of an antagonist (AID 1259381); note: nearly all actives have a fitted effect of over 15% in size
Androgen receptor (Homo sapiens), sequence (P10275 whole entry, looked up): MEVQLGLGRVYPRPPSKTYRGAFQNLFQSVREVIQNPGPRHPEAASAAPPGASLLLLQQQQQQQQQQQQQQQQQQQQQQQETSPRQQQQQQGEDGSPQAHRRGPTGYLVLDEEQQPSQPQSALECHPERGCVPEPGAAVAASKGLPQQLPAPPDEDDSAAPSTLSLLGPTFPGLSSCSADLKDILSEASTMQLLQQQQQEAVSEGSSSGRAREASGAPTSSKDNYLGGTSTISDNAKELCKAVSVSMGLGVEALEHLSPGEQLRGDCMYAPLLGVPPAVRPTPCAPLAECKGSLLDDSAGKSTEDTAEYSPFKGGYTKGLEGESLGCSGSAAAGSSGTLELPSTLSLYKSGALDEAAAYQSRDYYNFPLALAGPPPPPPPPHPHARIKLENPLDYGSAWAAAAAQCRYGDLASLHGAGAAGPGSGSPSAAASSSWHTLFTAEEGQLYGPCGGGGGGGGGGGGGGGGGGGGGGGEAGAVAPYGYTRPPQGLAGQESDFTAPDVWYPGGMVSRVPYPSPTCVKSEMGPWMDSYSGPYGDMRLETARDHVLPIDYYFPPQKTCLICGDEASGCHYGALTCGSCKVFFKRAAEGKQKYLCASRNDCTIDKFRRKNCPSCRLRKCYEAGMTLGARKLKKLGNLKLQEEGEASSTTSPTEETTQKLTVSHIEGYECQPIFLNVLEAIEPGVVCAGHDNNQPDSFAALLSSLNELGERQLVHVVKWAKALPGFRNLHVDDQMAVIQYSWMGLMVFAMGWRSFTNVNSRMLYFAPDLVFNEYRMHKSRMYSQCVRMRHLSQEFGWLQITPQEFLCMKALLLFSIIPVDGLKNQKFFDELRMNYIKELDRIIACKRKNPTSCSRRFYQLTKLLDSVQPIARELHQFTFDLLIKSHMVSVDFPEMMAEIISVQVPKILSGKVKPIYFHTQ
Procedure, shortened: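 Agonist-mode confirmation screen: human MDA-kb2 cells stably expressing luciferase under an MMTV promoter bearing AR and GR response elements, co-treated with 3.0uM nilutamide (final). Luminescence measured after 16hr compound incubation.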

[19] = molecular target: Estrogen receptor beta (Homo sapiens) (UniProt Q92731); assay: qHTS assay to identify small molecule antagonists of the estrogen receptor beta (ER-beta) signaling pathway (AID 1259378; active = well fitted inhibition curve with a large enough effect in the signal ratio in the repeat runs, not every such curve was filed as active; the % refers to the signal ratio; note: potency is the fitted concentration of half-maximal effect)
Estrogen receptor beta (Homo sapiens), sequence (Q92731 whole entry, looked up): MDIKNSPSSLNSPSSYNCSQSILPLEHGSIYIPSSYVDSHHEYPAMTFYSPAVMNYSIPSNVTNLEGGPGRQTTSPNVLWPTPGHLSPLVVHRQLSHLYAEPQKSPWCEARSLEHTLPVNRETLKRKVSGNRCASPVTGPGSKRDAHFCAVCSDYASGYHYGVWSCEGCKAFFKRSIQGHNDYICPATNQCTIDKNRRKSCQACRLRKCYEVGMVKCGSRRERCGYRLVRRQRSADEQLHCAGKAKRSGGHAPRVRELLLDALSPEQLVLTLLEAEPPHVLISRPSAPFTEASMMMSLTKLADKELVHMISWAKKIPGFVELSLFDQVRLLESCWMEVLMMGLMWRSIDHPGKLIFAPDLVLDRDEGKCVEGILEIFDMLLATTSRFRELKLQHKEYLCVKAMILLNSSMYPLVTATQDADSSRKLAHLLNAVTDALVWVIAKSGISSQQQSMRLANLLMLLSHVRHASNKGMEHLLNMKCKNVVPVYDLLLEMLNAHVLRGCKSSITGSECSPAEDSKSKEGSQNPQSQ
Procedure, shortened: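 ER-beta-UAS-bla HEK293T cells in 2% charcoal-stripped FBS medium treated with compound plus 1nM final 17-beta-estradiol for 16 hr at 37C. Beta-lactamase reporter read by FRET substrate fluorescence after 2 hours at room temperature.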

Measured: Potency

CCOC(=O)C1=NN(c2ccccc2)C(=O)C1
not listed: [18] | [19]
inactive: all other assays above

O=C(O)c1cccc(N(Cc2cccnc2)c2ccc(OC(F)F)c(OC(F)F)c2)c1
active: [1] 0.969 µM | [3] 48.6 µM
not listed: [4] | [5] | [10] | [15] | [16] | [17] | [19]
inactive: all other assays above

CC(C)(C)c1cc(CCC(=O)OCC(COC(=O)CCc2cc(C(C)(C)C)c(O)c(C(C)(C)C)c2)(COC(=O)CCc2cc(C(C)(C)C)c(O)c(C(C)(C)C)c2)COC(=O)CCc2cc(C(C)(C)C)c(O)c(C(C)(C)C)c2)cc(C(C)(C)C)c1O
not listed: [3] | [4] | [18]
inactive: all other assays above

NCCCN(CCO)CCO
not listed: [11] | [19]
inactive: all other assays above

CCc1nn(C2CCCCC2)c2cc(C3(C#N)CCC(C(=O)O)CC3)ccc12 (configuration not stated)
active: [19] 13.7 µM | [3] 8.63 µM
not listed: [2] | [8] | [10] | [11] | [12] | [15] | [18]
inactive: all other assays above

CC(C)CCCC(C)CCO (configuration not stated)
active: [1] 61.1 µM
not listed: [9] | [19]
inactive: all other assays above

Cc1ccc(C(=O)C(C)CN2CCCCC2)cc1 (configuration not stated)
not listed: [6] | [18]
inactive: all other assays above

S=C(S)NCCNC(=S)S
not listed: [5] | [16] | [17] | [18]
inactive: all other assays above

CCN(CC)C(C)CN1c2ccccc2Sc2ccccc21 (configuration not stated)
not listed: [3] | [4] | [9] | [10] | [16] | [17] | [18]
inactive: all other assays above

COc1ccccc1OC(=O)Oc1ccccc1OC
active: [3] 23.7 µM | [10] 26.6 µM
not listed: [4] | [5]
inactive: all other assays above

C1CCC2OC2C1 (configuration not stated)
not listed: [4] | [7] | [11]
inactive: all other assays above

CCOC(=O)CC(C)C
not listed: [2] | [3] | [4] | [6] | [18]
inactive: all other assays above

OC(CCN1CCCCC1)(c1ccccc1)C1CCCCC1 (configuration not stated)
active: [1] 8.41 µM
not listed: [3] | [7] | [15] | [16] | [17] | [18]
inactive: all other assays above

O=C(Cl)c1c(Cl)cccc1Cl
not listed: [18] | [19]
inactive: all other assays above

CC(C)c1ccccc1C(C)C
not listed: [5] | [16] | [17] | [18]
inactive: all other assays above

CN(C)CCCOc1nn(Cc2ccccc2)c2ccccc12
not listed: [3] | [10] | [11] | [18]
inactive: all other assays above
